# Values joined by “and” are separate entries in the source; they are usually repeats but may differ in a detail not shown here. Equal values may be shown once. More than one record can exist for a structure, and the calls need not agree. Active and inactive are the calls of the source. Unless noted, how the calls were made is not given here.
# Experiments:
# [1] = glutamate transport activators, MN-1 cells, MN-1 cell line (AID 1612); conditions: MN-1 motor neuron cells, stronger effect = higher value;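 further: tested at 1 µM final; 0% = mean of DMSO vehicle wells on each plate; positive means more glutamate uptake than control and negative means less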
# [2] = GFP-Q80 aggregate reduction, neuronal-like cells, cell-based, NGF-treated PC12, GFPQ80 (AID 1614); conditions: PC12 NGF-treated GFP-polyQ80 inclusion reduction;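 further: lower means fewer inclusions and 0 means no inclusions at all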
# [3] = 75Q-TubH aggregate inhibition, S. cerevisiae, yeast (AID 1616); conditions: S. cerevisiae 75Q-TubH polyglutamine aggregation suppression; stronger effect = higher value
# [4] = P. berghei load reduction in hepatocytes – cell-based, HepG2, luciferase luminescence, HepG2 viability, primary screen (AID 624349; in the data active means parasite load remaining mostly below about 12%, no sharp cut-off; inactive means mostly above about 10%;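 further: 100% = mean of DMSO negative control wells on the same plate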); conditions: P. berghei liver stage in HepG2, luciferase luminescence, concentration not given here; parasite load remaining: stronger effect = lower value; viability: measured here: HepG2 viability without parasites
# [5] = Wnt pathway potentiators raising nuclear beta-catenin – imaging, WNT3A-conditioned medium, mouse C2C12, NPC library, primary screen (AID 1117326; in the data active means nuclear beta-catenin stimulation mostly above about 4.2%, no sharp cut-off; inactive means mostly below about 10%); conditions: stronger effect = higher value
# [6] = compounds altering viability of human ES cells (AID 493140); conditions: human embryonic stem cell survival screen; stronger effect = higher value;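 further: cells exposed to compounds for four days before counting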
# [7] = compounds altering circadian rhythm period length – cell-based, LOPAC library, luminescence reporter (AID 2774); conditions: circadian reporter cells, at 7 µM, actives lie on both sides;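 further: values are relative to mean of DMSO wells on each plate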
# [8] = test system: Hepatitis C virus NS3 helicase; assay: blockers of NS3h binding to ssDNA – biochemical, fluorescence polarization, LOPAC1280 library, primary screen (AID 687035; in the data active means inhibition above about 37%); conditions: Purified HCV NS3 helicase, Cy5-dT15 ssDNA binding fluorescence polarization; stronger effect = higher value; concentration not given here
# [9] = compounds altering Cy5-DNA-NS3h complex signal – biochemical, LOPAC1280, artefact control for HCV NS3 helicase inhibitor project (AID 687037); conditions: Cy5-DNA-NS3h complex fluorescence interference counterscreen
# [10] = human hepatoma cell viability loss – ATP luminescence, cytotoxicity control for P. falciparum antimalarial project, primary screen (AID 2303;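 active means inhibition above 50%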;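 further: 0% = DMSO wells and 100% = digitonin-killed cells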); conditions: HepG2 viability, 24-48 h, at 10 µM, stronger effect = higher value
# [11] = target: L-lactate dehydrogenase (Plasmodium falciparum (isolate CDC / Honduras)) (UniProt Q27743); assay: PfLDH activity inhibition – cell lysate, 3D7 strain, counter-screen for P. falciparum growth inhibition project (AID 2304);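 further: 0% = vehicle and 100% = reference inhibitor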; conditions: P. falciparum 3D7 crude extract, LDH APAD/NBT absorbance; at 2 µM; stronger effect = higher value
# [12] = inhibition of 3D7 malaria parasite growth – strain 3D7 (AID 2306);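 further: 0% = DMSO wells and 100% = chloroquine plus artemisinin control wells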; conditions: P. falciparum 3D7 erythrocytic growth, LDH absorbance, 72 h; at 2 µM; stronger effect = higher value
# [13] = signal quenchers or enhancers, Cy5 substrate/SSB – biochemical, NIH Clinical Collection, E. coli SSB, artefact control for HCV NS3 helicase inhibitor project (AID 743268); conditions: Cy5-oligo bound E. coli SSB, fluorescence interference
# [14] = test system: Hepatitis C virus NS3 helicase; assay: blockers of NS3h binding to DNA – biochemical, fluorescence polarization, NIH Clinical Collection, primary screen (AID 743270); conditions: NS3 helicase binding to Cy5-dT15 DNA, stronger effect = higher value, concentration not given here
# [15] = target: Single-stranded DNA-binding protein (Escherichia coli (strain K12)) (UniProt P0AGE0); assay: SSB-ssDNA binding inhibitors – biochemical, fluorescence polarization, NIH Clinical Collection, counter-screen for HCV NS3 helicase inhibitor project (AID 743271; in the data active means inhibition above about 28%); conditions: E. coli SSB-DNA binding, stronger effect = higher value, concentration not given here
# [16] = compounds distorting NS3 helicase fluorescence signal – biochemical, NIH Clinical Collection, artefact control for HCV NS3 helicase inhibitor project (AID 743272); conditions: fluorescence interference counterscreen, HCV NS3 helicase assay; stronger effect = lower value;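 further: HCV NS3 helicase with a Cy5 labelled single stranded DNA probe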
# [17] = test system: Neuropilin-2 / VEGF-C interaction (human); assay: small molecules blocking Neuropilin-2/VEGF-C interaction – biochemical, microplate binding format, z-score (AID 743281); conditions: microplate NRP2/VEGF-C binding assay; stronger effect = lower value
# Chain of L-lactate dehydrogenase (Plasmodium falciparum (isolate CDC / Honduras)) (Q27743 whole entry, looked up): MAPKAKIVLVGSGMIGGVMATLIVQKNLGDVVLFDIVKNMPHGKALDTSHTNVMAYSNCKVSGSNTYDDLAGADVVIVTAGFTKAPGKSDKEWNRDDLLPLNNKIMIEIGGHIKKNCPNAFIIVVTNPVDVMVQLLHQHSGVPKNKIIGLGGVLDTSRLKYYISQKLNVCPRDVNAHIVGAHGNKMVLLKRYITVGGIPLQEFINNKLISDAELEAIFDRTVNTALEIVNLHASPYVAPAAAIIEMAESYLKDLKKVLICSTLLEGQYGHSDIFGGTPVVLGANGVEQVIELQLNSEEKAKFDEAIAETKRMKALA
structure (smiles),measurement,setting,value
N[C@@H](CCC(=O)N[C@@H](CS)C(=O)NCC(=O)O)C(=O)O,glutamate uptake change,[1],13.8%
same,inclusion score,[2],2
same,aggregation suppression score,[3],1.61
same,parasite load remaining,[4],31.4% (inactive)
same,viability,[4],68.2%
same,nuclear beta-catenin stimulation,[5]; at 10 µM,-1% (inactive)
same,nuclear beta-catenin stimulation,"[5]; stimulation, at 2 µM",4%
CC(=O)Oc1cccc(O)c1,glutamate uptake change,[1],-3.14%
same,inclusion score,[2],2
same,aggregation suppression score,[3],0.901
same,parasite load remaining,[4],139% (inactive) and 53% (inactive)
same,viability,[4],92.8% and 100%
same,nuclear beta-catenin stimulation,[5]; at 10 µM,0.7% (inactive)
same,nuclear beta-catenin stimulation,"[5]; stimulation, at 2 µM",2%
CCN(CC)C(=O)c1cccc(C)c1,glutamate uptake change,[1],1.78%
same,inclusion score,[2],2
same,aggregation suppression score,[3],1.01
same,parasite load remaining,[4],18.9% (inactive)
same,viability,[4],97.4%
same,nuclear beta-catenin stimulation,[5]; at 10 µM,6.1% (inactive)
same,nuclear beta-catenin stimulation,"[5]; stimulation, at 2 µM",3.9%
CCC(=O)c1c(O)cc(O)cc1O,glutamate uptake change,[1],-10.7%
same,inclusion score,[2],2
same,aggregation suppression score,[3],1.29
same,parasite load remaining,[4],100% (inactive)
same,viability,[4],70.3%
same,nuclear beta-catenin stimulation,[5]; at 10 µM,1.8% (inactive)
same,nuclear beta-catenin stimulation,"[5]; stimulation, at 2 µM",2%
CN1CCC[C@@H]1CCO[C@](C)(c1ccccc1)c1ccc(Cl)cc1,glutamate uptake change,[1],65.2%
same,aggregation suppression score,[3],0.9
same,survival,[6],6.33 (inactive)
same,nuclear beta-catenin stimulation,[5]; at 10 µM,7.8% (inactive)
same,nuclear beta-catenin stimulation,"[5]; stimulation, at 2 µM",2.3%
NC(=NCCCCCCN=C(N)/N=C(\N)Nc1ccc(Cl)cc1)/N=C(\N)Nc1ccc(Cl)cc1,glutamate uptake change,[1],-13.4%
same,aggregation suppression score,[3],0.0711
same,survival,[6],3.17 (inactive)
same,nuclear beta-catenin stimulation,[5]; at 10 µM,-2.3% (active)
same,nuclear beta-catenin stimulation,"[5]; stimulation, at 2 µM",45.4%
Cc1oncc1C(=O)Nc1ccc(C(F)(F)F)cc1,glutamate uptake change,[1],8.42%
same,aggregation suppression score,[3],0.133
same,period change,[7],0.35 h (inactive)
same,survival,[6],6.08 (inactive)
same,parasite load remaining,[4],174% (inactive) and 159% (inactive) and 30% (inactive)
same,viability,[4],94.2% and 84.7% and 88.5%
same,inhibition,[8],-2% (inactive)
same,fluorescence ratio (interference),[9],1 (inactive)
same,nuclear beta-catenin stimulation,[5]; at 10 µM,15.4% (inactive)
same,nuclear beta-catenin stimulation,"[5]; stimulation, at 2 µM",3.9%
CN(Cc1cnc2nc(N)nc(N)c2n1)c1ccc(C(=O)N[C@@H](CCC(=O)O)C(=O)O)cc1,glutamate uptake change,[1],10.9%
same,aggregation suppression score,[3],0.131
same,inhibition,[10],-2% (inactive)
same,inhibition,[11],1% (inactive)
same,growth inhibition,[12],91% (active)
same,period change,[7],0.835 h (inactive)
same,survival,[6],39.6 (inactive)
same,parasite load remaining,[4],8.84% (inactive) and 39.4% (inactive) and 21.9% (inactive)
same,viability,[4],38.7% and 143% and 94.1%
same,inhibition,[8],-1% (inactive)
same,fluorescence ratio (interference),[9],1 (inactive)
same,fluorescence ratio,[13],0.92 (inactive)
same,inhibition,[14],1.19% (inactive)
same,inhibition,[15],26.9% (inactive)
same,fluorescence ratio,[16],0.92 (inactive)
same,z-score,[17],-1.5 (inactive)
same,nuclear beta-catenin stimulation,[5]; at 10 µM,74% (active)
same,nuclear beta-catenin stimulation,"[5]; stimulation, at 2 µM",41%
C1CCC(C(CC2CCCCN2)C2CCCCC2)CC1 (stereo not given),glutamate uptake change,[1],-10.9%
same,aggregation suppression score,[3],0.885
same,survival,[6],6 (inactive)
same,nuclear beta-catenin stimulation,[5]; at 10 µM,22.1% (inactive)
same,nuclear beta-catenin stimulation,"[5]; stimulation, at 2 µM",1.1%
CC1=CC(=O)c2ccccc2C1=O,glutamate uptake change,[1],-13.7%
same,aggregation suppression score,[3],0.00728
same,survival,[6],2.42 (inactive)
same,nuclear beta-catenin stimulation,[5]; at 10 µM,25% (inactive)
same,nuclear beta-catenin stimulation,"[5]; stimulation, at 2 µM",0.1%
COc1ccc(C(=O)c2ccccc2)c(O)c1,glutamate uptake change,[1],5.28%
same,aggregation suppression score,[3],0.225
same,survival,[6],3.25 (inactive)
same,parasite load remaining,[4],175% (inactive) and 149% (inactive) and 68.3% (inactive)
same,viability,[4],96.8% and 72.8% and 91.5%
same,nuclear beta-catenin stimulation,[5]; at 10 µM,1.5% (inactive)
same,nuclear beta-catenin stimulation,"[5]; stimulation, at 2 µM",1%
C=Cc1c(C)c2cc3[nH]c(cc4nc(cc5nc(cc1[nH]2)C(C)=C5CCC(=O)O)C(CCC(=O)O)=C4C)c(C)c3C=C,glutamate uptake change,[1],5.14%
same,aggregation suppression score,[3],0.995
same,period change,[7],-0.02 h (inactive)
same,parasite load remaining,[4],108% (inactive)
same,viability,[4],65.3%
same,inhibition,[8],140% (active)
same,fluorescence ratio (interference),[9],2 (active)
same,nuclear beta-catenin stimulation,[5]; at 10 µM,-3.7% (inactive)
same,nuclear beta-catenin stimulation,"[5]; stimulation, at 2 µM",0.1%
CC/C(=C(/CC)c1ccc(O)cc1)c1ccc(O)cc1,glutamate uptake change,[1],-14.4%
same,aggregation suppression score,[3],0.447
same,survival,[6],3.75 (inactive)
same,nuclear beta-catenin stimulation,[5]; at 10 µM,21.1% (inactive)
same,nuclear beta-catenin stimulation,"[5]; stimulation, at 2 µM",-0.2%
CC(CN(C)C)CN1c2ccccc2CCc2ccccc21 (stereo not given),glutamate uptake change,[1],14.6%
same,aggregation suppression score,[3],1.32
same,period change,[7],-0.085 h (inactive)
same,survival,[6],2.17 (inactive)
same,parasite load remaining,[4],54.2% (inactive) and 101% (inactive) and 48.3% (inactive)
same,viability,[4],103% and 83.8% and 93.4%
same,inhibition,[8],-4% (inactive)
same,fluorescence ratio (interference),[9],1 (inactive)
same,nuclear beta-catenin stimulation,[5]; at 10 µM,-1.5% (inactive)
same,nuclear beta-catenin stimulation,"[5]; stimulation, at 2 µM",-0.7%
CCCC(C(=O)OCCN(CC)CC)(c1ccccc1)c1ccccc1,glutamate uptake change,[1],0.18%
same,aggregation suppression score,[3],1.25
same,period change,[7],-0.035 h (inactive)
same,survival,[6],3.58 (inactive)
same,parasite load remaining,[4],-0.02% (active) and 10.3% (inactive) and 0.005% (inactive)
same,viability,[4],85.1% and 64.2% and 90.3%
same,inhibition,[8],-6% (inactive)
same,fluorescence ratio (interference),[9],0.9 (inactive)
same,nuclear beta-catenin stimulation,[5]; at 10 µM,0% (inactive)
same,nuclear beta-catenin stimulation,"[5]; stimulation, at 2 µM",1.1%
NC(CO)C(=O)NNCc1ccc(O)c(O)c1O (stereo not given),glutamate uptake change,[1],11.3%
same,aggregation suppression score,[3],1.23
same,period change,[7],0.075 h (inactive)
same,survival,[6],2.42 (inactive)
same,inhibition,[8],1% (inactive)
same,fluorescence ratio (interference),[9],1 (inactive)
same,nuclear beta-catenin stimulation,[5]; at 10 µM,13.1% (inactive)
same,nuclear beta-catenin stimulation,"[5]; stimulation, at 2 µM",3.8%
CN(C)CCC=C1c2ccccc2C=Cc2ccccc21,glutamate uptake change,[1],-6.52%
same,aggregation suppression score,[3],1.07
same,period change,[7],0.095 h (inactive)
same,survival,[6],2.75 (inactive)
same,inhibition,[8],-2% (inactive)
same,fluorescence ratio (interference),[9],1 (inactive)
same,nuclear beta-catenin stimulation,[5]; at 10 µM,-1.8% (inactive)
same,nuclear beta-catenin stimulation,"[5]; stimulation, at 2 µM",-0.8%
COC(=O)Nc1nc2ccc(Sc3ccccc3)cc2[nH]1,glutamate uptake change,[1],-41.7%
same,aggregation suppression score,[3],0.129
same,survival,[6],0.833 (inactive)
same,nuclear beta-catenin stimulation,[5]; at 10 µM,56.8% (active)
same,nuclear beta-catenin stimulation,"[5]; stimulation, at 2 µM",33.5%
CCCCC1C(=O)N(c2ccccc2)N(c2ccc(O)cc2)C1=O (stereo not given),glutamate uptake change,[1],5.7%
same,aggregation suppression score,[3],0.77
same,survival,[6],4 (inactive)
same,parasite load remaining,[4],75.4% (inactive) and 73.9% (inactive) and 45.8% (inactive)
same,viability,[4],80.4% and 71.7% and 90.8%
same,nuclear beta-catenin stimulation,[5]; at 10 µM,66.2% (active)
same,nuclear beta-catenin stimulation,"[5]; stimulation, at 2 µM",2.3%
